Experimental data as given in ChEMBL document CHEMBL3988442, “University of Dundee, Small-Polar-MMV Screening Library” (2021).
For some assays here: Entries with a potency or affinity are not part of this list.

Experiments:
Set-up in all cases: scale not given: direction of the effect not stated beside the values
[1] = biological target: Protein translocase subunit SecA (Escherichia coli (strain K12)) (UniProt P10408); experiment: Assay to Identify E. coli SecA ATPase Inhibitors; assay type: functional; details: 30 µM
[2] = biological target: T1, Ubiquitin-activating enzyme e1, putative (Leishmania donovani (strain BPK282A1)) (UniProt E9BSI1); experiment: Leishmania donovani Ubiquitin Activating Enzyme (LdE1); assay type: functional; details: 30 µM
T1 sequence (whole entry): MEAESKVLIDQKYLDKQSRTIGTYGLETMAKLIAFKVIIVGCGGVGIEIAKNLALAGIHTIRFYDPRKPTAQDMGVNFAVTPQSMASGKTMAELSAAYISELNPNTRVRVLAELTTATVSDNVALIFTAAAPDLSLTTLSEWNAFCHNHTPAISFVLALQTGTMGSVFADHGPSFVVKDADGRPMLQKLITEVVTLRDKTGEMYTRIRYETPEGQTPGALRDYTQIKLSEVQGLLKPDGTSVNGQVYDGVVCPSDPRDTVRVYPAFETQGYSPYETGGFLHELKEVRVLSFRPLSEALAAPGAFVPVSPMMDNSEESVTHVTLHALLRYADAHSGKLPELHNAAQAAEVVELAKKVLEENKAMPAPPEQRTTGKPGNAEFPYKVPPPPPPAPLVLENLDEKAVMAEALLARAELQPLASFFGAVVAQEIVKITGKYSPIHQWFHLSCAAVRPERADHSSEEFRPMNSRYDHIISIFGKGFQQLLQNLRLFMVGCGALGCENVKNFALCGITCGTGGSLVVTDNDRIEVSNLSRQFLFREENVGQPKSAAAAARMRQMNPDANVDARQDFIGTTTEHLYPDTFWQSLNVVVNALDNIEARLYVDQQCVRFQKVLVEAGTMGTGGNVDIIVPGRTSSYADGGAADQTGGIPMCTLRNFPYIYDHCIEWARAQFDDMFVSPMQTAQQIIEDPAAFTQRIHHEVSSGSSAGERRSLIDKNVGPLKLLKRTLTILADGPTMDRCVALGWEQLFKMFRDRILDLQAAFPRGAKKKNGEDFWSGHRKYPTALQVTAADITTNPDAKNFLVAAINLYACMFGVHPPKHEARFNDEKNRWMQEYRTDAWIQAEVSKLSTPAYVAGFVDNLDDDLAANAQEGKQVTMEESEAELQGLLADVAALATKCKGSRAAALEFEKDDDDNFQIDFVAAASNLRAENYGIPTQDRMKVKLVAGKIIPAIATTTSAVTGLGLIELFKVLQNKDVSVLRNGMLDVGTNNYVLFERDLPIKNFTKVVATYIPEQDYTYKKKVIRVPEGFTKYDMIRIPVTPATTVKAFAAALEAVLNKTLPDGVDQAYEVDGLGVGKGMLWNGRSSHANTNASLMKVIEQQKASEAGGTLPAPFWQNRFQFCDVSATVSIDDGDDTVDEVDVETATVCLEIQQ

[3] = biological target: Sialic acid-binding Ig-like lectin 9 (Homo sapiens) (UniProt Q9Y336); experiment: Hs-Siglec9 ALPHAscreen SOP 20170721; details: 10 µM
Trypanosoma cruzi = experiment: Trypanosoma cruzi phosphomannomutase and mannose-1-phosphate guanylyltransferase assay; assay type: functional; details: 10 µM
[4] = biological target: T2, Arginase-2, mitochondrial (Homo sapiens) (UniProt P78540); experiment: in vitro enzyme assay to detect the production of urea directly proportional to the activity of Arginase II; assay type: functional; details: 33.3 µM; note: in the data most compounds retested in dose-response had high values
T2 sequence (whole entry): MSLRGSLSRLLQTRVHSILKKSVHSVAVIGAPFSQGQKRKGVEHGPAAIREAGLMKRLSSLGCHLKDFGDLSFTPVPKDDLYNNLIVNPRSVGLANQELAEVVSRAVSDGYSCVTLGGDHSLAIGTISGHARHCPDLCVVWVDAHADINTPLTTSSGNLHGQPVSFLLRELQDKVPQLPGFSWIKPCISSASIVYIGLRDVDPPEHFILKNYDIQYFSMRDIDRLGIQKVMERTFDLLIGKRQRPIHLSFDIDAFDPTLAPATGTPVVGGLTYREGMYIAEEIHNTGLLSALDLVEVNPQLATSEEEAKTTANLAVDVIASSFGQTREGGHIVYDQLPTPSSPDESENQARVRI

[5] = biological target: T3, Proteasome subunit beta (Trypanosoma cruzi) (UniProt O96673); experiment: Trypanosoma cruzi proteasome chymotrypsin-like activity (TcProtChymo) assay.; note: in the data most compounds retested in dose-response had high values; assay type: functional; details: 9.37 µM
T3 sequence (whole entry): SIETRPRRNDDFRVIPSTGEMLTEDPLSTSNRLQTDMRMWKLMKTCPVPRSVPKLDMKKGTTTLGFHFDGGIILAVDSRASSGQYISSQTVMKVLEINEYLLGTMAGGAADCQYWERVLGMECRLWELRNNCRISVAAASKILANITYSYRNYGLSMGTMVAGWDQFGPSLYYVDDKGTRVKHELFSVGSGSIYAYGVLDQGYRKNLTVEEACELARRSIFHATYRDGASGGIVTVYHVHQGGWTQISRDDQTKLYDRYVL

Homo sapiens = species: Homo sapiens; experiment: To identify inhibition of the IFN signalling (Jak-Stat) pathway via expression of an eGFP reporter gene under the control of an IFN-stimulated response element (ISRE) containing MxA promoter.; assay type: functional; details: 30 µM
[6] = biological target: T4, Tyrosyl-tRNA synthetase, putative (Trypanosoma cruzi (strain CL Brener)) (UniProt Q4DSP6); experiment: Trypanosoma cruzi tyrosyl tRNA synthetase (TcYRS) _High Tyrosine SOP; assay type: functional; details: 30 µM; note: in the data most compounds retested in dose-response had high values
T4 sequence (whole entry): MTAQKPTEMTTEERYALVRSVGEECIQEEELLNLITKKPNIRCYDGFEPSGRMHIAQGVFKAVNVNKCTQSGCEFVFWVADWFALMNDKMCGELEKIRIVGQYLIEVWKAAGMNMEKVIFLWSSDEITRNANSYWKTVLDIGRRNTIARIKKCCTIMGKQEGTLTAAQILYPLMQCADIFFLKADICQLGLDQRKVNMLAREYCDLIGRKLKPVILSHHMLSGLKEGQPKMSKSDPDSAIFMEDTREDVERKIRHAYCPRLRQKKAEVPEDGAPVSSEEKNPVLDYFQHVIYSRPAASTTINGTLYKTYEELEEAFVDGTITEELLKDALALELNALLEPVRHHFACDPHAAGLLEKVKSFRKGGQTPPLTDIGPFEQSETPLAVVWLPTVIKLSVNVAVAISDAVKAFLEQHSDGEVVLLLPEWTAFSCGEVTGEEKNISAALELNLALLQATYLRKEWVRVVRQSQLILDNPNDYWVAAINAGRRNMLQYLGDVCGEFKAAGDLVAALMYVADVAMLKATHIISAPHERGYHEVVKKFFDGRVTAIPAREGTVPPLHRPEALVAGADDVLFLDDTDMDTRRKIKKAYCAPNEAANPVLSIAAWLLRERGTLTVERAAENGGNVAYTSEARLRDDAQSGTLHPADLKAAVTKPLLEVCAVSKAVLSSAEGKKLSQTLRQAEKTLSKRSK

[7] = biological target: T4, Tyrosyl-tRNA synthetase, putative (Trypanosoma cruzi (strain CL Brener)); experiment: Trypanosoma cruzi tyrosyl tRNA synthetase (TcYRS) SOP; assay type: functional; details: 30 µM
[8] = biological target: Chromo domain-containing protein 1 (Saccharomyces cerevisiae (strain ATCC 204508 / S288c) (Baker's yeast)) (UniProt P32657); experiment: ScCHD-1 Enzyme Inhibition Assay; assay type: functional; details: 30 µM; note: in the data most compounds retested in dose-response had high values
Sequence of Chromo domain-containing protein 1 (Saccharomyces cerevisiae (strain ATCC 204508 / S288c) (Baker's yeast)) (P32657 whole entry, the tested form may be a part): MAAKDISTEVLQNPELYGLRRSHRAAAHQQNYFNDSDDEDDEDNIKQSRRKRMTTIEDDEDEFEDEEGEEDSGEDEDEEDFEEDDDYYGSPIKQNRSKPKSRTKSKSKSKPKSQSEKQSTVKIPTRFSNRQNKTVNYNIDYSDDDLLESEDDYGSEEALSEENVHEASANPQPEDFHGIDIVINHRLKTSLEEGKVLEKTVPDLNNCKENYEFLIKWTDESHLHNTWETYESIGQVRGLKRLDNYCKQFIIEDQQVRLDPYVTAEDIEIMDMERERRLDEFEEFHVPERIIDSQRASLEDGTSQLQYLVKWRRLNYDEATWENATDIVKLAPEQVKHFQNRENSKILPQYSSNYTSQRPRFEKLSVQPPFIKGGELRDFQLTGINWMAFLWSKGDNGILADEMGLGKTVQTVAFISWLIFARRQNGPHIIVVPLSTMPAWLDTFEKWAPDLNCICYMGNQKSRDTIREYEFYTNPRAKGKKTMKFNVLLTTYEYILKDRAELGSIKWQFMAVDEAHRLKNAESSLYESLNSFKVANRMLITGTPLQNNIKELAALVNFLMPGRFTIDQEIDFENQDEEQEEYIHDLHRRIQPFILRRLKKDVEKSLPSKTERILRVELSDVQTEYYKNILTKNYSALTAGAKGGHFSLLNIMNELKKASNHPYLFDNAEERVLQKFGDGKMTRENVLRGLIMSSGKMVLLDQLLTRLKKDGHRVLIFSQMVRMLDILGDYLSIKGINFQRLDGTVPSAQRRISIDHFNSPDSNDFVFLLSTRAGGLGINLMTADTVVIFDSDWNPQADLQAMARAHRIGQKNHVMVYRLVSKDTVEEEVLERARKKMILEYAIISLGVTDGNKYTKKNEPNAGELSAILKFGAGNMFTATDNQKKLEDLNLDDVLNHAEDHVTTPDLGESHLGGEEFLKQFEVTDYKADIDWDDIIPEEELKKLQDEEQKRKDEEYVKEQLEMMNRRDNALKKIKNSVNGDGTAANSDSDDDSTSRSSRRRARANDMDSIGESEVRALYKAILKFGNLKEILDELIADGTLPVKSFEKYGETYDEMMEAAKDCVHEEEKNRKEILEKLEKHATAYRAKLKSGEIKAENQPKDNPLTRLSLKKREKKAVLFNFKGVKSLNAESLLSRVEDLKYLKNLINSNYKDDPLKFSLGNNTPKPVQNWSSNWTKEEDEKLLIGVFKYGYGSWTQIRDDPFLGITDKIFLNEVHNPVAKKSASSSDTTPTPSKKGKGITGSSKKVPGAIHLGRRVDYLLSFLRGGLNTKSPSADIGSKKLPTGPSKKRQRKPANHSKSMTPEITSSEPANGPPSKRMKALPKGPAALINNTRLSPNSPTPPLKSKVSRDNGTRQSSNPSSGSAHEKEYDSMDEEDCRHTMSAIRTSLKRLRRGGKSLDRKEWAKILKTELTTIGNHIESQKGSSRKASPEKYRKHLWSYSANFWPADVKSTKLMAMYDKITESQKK

Sequence of Sialic acid-binding Ig-like lectin 9 (Homo sapiens) (Q9Y336 whole entry): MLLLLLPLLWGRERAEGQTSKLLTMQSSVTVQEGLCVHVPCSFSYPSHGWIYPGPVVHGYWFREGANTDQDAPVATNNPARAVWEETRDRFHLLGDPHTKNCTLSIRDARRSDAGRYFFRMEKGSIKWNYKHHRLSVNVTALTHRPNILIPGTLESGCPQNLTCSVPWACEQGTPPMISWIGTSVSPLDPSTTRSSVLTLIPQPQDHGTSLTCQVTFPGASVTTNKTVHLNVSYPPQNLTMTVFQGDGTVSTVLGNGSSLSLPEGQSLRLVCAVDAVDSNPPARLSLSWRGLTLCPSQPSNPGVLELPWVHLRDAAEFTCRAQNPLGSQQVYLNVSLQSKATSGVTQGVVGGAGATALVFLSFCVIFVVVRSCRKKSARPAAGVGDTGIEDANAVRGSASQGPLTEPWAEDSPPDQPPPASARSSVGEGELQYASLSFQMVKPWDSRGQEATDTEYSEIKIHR
Sequence of Protein translocase subunit SecA (Escherichia coli (strain K12)) (P10408 whole entry): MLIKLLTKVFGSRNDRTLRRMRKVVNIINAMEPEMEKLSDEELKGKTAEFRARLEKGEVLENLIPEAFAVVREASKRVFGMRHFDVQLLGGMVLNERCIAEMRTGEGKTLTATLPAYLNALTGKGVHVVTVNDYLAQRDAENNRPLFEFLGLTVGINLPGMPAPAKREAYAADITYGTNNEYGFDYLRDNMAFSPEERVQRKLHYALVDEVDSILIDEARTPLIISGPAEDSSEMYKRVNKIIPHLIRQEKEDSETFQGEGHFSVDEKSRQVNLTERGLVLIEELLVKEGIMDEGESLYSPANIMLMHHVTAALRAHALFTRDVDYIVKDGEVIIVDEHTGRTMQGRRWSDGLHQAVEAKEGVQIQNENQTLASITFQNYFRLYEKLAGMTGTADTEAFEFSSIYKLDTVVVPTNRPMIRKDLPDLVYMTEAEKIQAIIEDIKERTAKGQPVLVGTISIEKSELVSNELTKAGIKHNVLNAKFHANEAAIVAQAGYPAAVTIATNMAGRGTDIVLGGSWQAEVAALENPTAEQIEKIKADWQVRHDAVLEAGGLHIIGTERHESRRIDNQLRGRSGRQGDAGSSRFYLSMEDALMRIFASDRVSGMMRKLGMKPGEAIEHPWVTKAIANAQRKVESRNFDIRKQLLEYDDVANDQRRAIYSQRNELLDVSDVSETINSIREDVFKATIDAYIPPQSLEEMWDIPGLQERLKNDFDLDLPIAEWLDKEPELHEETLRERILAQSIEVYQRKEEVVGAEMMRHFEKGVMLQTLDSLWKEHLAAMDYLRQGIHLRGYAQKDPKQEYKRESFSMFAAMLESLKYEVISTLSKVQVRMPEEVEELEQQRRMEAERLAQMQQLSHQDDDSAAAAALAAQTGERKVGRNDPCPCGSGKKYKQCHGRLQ

Row | Compound | Percent Effect [1] [%] | Percent Effect [2] [%] | Percent Effect [3] [%] | Percent Effect (Trypanosoma cruzi) [%] | Percent Effect [4] [%] | Percent Effect [5] [%] | Percent Effect (Homo sapiens) [%] | Percent Effect [6] [%] | Percent Effect [7] [%] | Percent Effect [8] [%]
1 | CCn1cc2c(n1)C(COC)CN(Cc1ccccn1)C2 (stereo not given) | -4.98 | 9.09 | -6.05 | -2.43 | -2.43 | 16.7 | 34.2 | 2.63 | 7.69 | -3.98
2 | COc1ccccc1OCC(=O)NS(=O)(=O)c1ccccc1Br | -3.71 | 13 | 10.4 | 5.78 | 5.12 | 3.51 | 4.3 | 0 | 16.5 | -9.19
3 | CN1CCN(c2cc(CNC(=O)c3ccc(=O)n(C)c3)ccn2)CC1 | -2.29 | 20.5 | -8.46 | 7.04 | 2.87 | 13.9 | 13.3 | -0.478 | 22.9 | -8.95
4 | COc1ccc(CNCC2CCN(CC(C)O)CC2)c2ccccc12 (stereo not given) | -1.39 | -10.3 | 5.63 | 5.73 | 6.97 | 0.939 | 31.9 | 4.31 | 18.1 | -4.71
5 | CC(C)N1CCN(C(=O)Nc2cnn(CC(N)=O)c2)CC1 | -3.33 | 17.9 | -17.7 | 9.67 | 0 | 11.7 | 5.26 | -3.35 | 22.9 | -6.52
6 | Cc1nc(-c2cccc(C(=O)O)c2)cc(C2CCN(C(C)C)C2)n1 (stereo not given) | -2.85 | 6.67 | 1.03 | -1.18 | 4.87 | 9.69 | 1.3 | 6.35 | 17.5 | -15.1
7 | Cc1cc(C2CCCN2Cc2ccn(C)c(=O)c2)no1 (stereo not given) | -3.32 | -10.3 | 3.98 | 9.11 | 1.64 | 8.45 | 4.2 | 3.35 | 8.43 | -0.427
8 | CC(NC(=O)N1CCC(OCc2ccccc2)CC1)c1nncn1C (stereo not given) | -3.83 | 5.33 | -0.332 | 7.63 | 1.33 | 14.8 | 15.6 | 2.63 | 12.8 | -8.27
9 | Cc1nc(C2CCCN2Cc2ncc(C(C)C)o2)no1 (stereo not given) | -0.503 | 2.67 | -1.37 | -0.803 | -0.444 | 1.44 | 13.4 | -1.58 | -5.13 | -7.52
10 | c1ccc(CN2CCc3nnc(CN4CCCCC4)n3CC2)nc1 | -8.66 | 1.3 | -4.58 | -3.41 | -4.86 | 18.1 | 0.921 | 0.526 | 2.56 | -0.472
11 | Cc1cnc(CN(C)C2CCN(Cc3ccccc3C#N)C2)o1 (stereo not given) | 0.623 | 13.3 | -5.38 | -5.82 | 3.1 | 18.4 | 2.92 | 3.68 | 7.69 | -11.8
12 | COCC(=O)N1CC[C@@H](O)[C@@H]1Cc1ccccc1 | -2.38 | 3.9 | -3.29 | 1.27 | -4.45 | 6.27 | -19.5 | -5.79 | 0 | -0.374
13 | Cc1cccc(C(=O)N2CCCCC2c2ccc(CN(C)C)cc2)n1 (stereo not given) | -1.58 | 18.9 | 3.59 | 5.92 | 27.6 | 21.2 | 5.13 | 9.04 | 14.6 | -6.07
14 | CCN(CC1CCOC1)C(=O)Nc1ccc(-n2cncn2)nc1 (stereo not given) | -3.32 | 5.13 | -0.956 | -12.7 | 0 | 9.3 | 5.11 | 4.31 | 10.8 | -5.86
15 | CN(C)c1cc(CNC(=O)Nc2ccc(S(C)(=O)=O)nc2)ccn1 | -1.24 | 10.3 | -5.84 | 0.845 | 1.64 | 10.3 | -0.626 | 6.22 | 25.3 | -2.59
16 | CC(=O)N1[C@H](CN(C)C)C[C@@H]2CN(C(=O)c3cccc(F)c3)CC[C@@H]21 | -6.12 | 9.09 | -5.21 | -3.19 | -12.8 | 14.2 | 14.5 | 3.87 | 0 | -5.63
17 | Cc1ncc2c(n1)CN(CCCc1nc3ccccc3o1)CC2 | -8.07 | 10.7 | 3.45 | 0 | -3.1 | 8.91 | -14.7 | 22.6 | 28.2 | -7.47
18 | Cc1ccc(C#N)cc1NC(=O)NC1CCCN(c2ncccn2)C1 (stereo not given) | -5.74 | 15.6 | 3.91 | -2.98 | 1.02 | -1.4 | 20.9 | 3.92 | 18.8 | -8.47
19 | CCN(C)c1ncnc2c1CCN(Cc1ccoc1)CC2 | -6.65 | 19.5 | -3.79 | 8.86 | -7.69 | 18.8 | -6.57 | 3.68 | 15.4 | -1.25
20 | O=C1COC2(COCCN(Cc3ccsc3)C2)CN1c1ccc(F)cc1 (stereo not given) | -4.18 | 1.3 | 13.2 | -5.36 | 1.22 | 10.3 | -0.829 | 4.74 | 7.69 | -1.9
